High-throughput results deposited in PubChem BioAssay by The Scripps Research Institute Molecular Screening Center.
S1P2 ag: S1P2 receptor agonists, primary screen, cell-based; Sphingosine 1-phosphate receptor 2 (Homo sapiens), O95136; S1P2-expressing cell line, agonist reporter read-out; activation, % at 4.5 µM; 97,000 tested, 0.46% active; in the data active means activation above about 16%;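 further: 0% = vehicle low control and 100% = maximal reference agonist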
GALR2 ag: GALR2 receptor agonists, primary screen, cell-based; Galanin receptor type 2 (Homo sapiens), O43603; GALR2-expressing cells, agonist activation read-out; activation, % (test concentration not listed); 140,000 tested, 0.48% active; AID 803, 2007; in the data active means activation above about 5%, passing the limit was not always enough;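 further: 0% = vehicle buffer wells and 100% = reference agonist at full effect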
Target sequence (O43603 whole entry, looked up): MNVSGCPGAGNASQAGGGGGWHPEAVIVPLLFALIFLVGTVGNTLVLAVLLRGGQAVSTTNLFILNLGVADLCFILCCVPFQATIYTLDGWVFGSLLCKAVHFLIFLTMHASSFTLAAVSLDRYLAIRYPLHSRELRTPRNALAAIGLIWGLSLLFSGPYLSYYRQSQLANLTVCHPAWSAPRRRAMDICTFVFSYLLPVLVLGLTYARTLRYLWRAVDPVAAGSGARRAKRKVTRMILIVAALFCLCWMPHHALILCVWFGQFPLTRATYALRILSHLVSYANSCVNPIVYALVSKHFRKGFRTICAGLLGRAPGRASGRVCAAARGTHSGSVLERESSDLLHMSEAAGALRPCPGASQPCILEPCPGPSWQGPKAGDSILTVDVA
GALR2 blocker: GALR2 antagonists in receptor-expressing cells, primary screen. antagonist mode. inhibition, % at 4 µM. 140,000 tested, 0.39% active;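 further: cells stimulated with galanin 1-16 at roughly its EC80; 0% = agonist challenge control and 100% = basal control without agonist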
S1P2 antag: human S1P2 receptor antagonists, primary screen, cell-based; Sphingosine 1-phosphate receptor 2 (Homo sapiens), O95136; cell-based S1P2 antagonist assay, inhibition at 5 uM; inhibition, % at 5 µM; 97,000 tested, 0.21% active; in the data active means inhibition above about 45%;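 further: CRE beta-lactamase reporter cells expressing human S1P2 stimulated with S1P; 0% = agonist at EC80 alone and 100% = agonist plus reference antagonist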
GALR2 ant conf: GALR2 antagonists, retest of hits, confirmation, cell-based; shares compounds with GALR2 blocker; GALR2-expressing cells, antagonist mode, inhibition; inhibition, % at 4 µM; 480 tested, 60% active; AID 866, 2007;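 further: cells stimulated with galanin at about its EC80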
BLA inhib ctr: inhibitors of NFAT-driven beta-lactamase reporter, confirmation, counter-screen for GALR2 antagonist project, CHO NFAT-bla cells, FRET readout. shares compounds with GALR2 blocker. thapsigargin-stimulated. inhibition, % at 4.2 µM. 480 tested, 36% active;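 active means inhibition above the mean inhibition across tested compounds plus 3 SD, cut at about 27% in these data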;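 further: 0% = 500 nM thapsigargin stimulated wells and 100% = unstimulated BSA only wells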
Starred values were filed as active, the others as inactive; nt = no result shown. Rows were chosen to be rich in hits. Some 1.2% of all compounds tested hit in one or more screens of this group. Unless noted, no stated cut-off is given here; in the data, active means inhibition above about 27%; inactive means the rest.

SMILES | S1P2 ag | GALR2 ag | GALR2 blocker | S1P2 antag | GALR2 ant conf | BLA inhib ctr
Cc1nc2sccn2c1-c1csc(NCc2ccccc2)n1 | -7 | -2 | 27* | 41 | 24 | -1
CCOc1cccc(NC(=O)Cc2cccs2)c1 | nt | 0 | -7 | nt | nt | nt
Cn1c2c(c(=O)n(C)c1=O)C(C(F)(F)F)(C(F)(F)F)N=C(c1ccc(Cl)cc1)N2 | -8 | -1 | 68* | 86* | 72* | 58*
CC(C(=O)N1CCCc2ccccc21)N1C(=O)c2ccccc2C1=O (stereo unspecified) | -7 | -1 | -7 | 10 | nt | nt
N#C/C(=C\c1ccc(-c2ccc(C(=O)O)cc2)o1)C(=O)NCC1CCCO1 (stereo unspecified) | nt | -1 | 0 | nt | nt | nt
CC(/C=N/NC(=O)c1n[nH]c2c1CCC2)=C\c1ccccc1 | -3 | 2 | 21 | 0 | nt | nt
CCOc1ccccc1NC(=O)COC(=O)CSc1ccc(Cl)cc1 | nt | -1 | 5 | nt | nt | nt
CCOC(=O)N1CCC(N2C(=O)c3ccc(C(=O)Nc4ccc(F)cc4F)cc3C2=O)CC1 | nt | -1 | 28* | nt | -2 | 0
CCS(=O)(=O)c1c([N+](=O)[O-])ncn1C | nt | -3 | 28* | nt | 23 | 1
Cc1cc(C)nc(SCc2ccc(C(=O)N/N=C/c3cccc(O)c3O)cc2)n1 | nt | -1 | 28* | nt | 22 | 28*
Cc1ccc(NC(=O)CN2C(=O)NC(C)(c3ccc(Cl)cc3)C2=O)cc1S(=O)(=O)N1CCOCC1 (stereo unspecified) | nt | -2 | -2 | nt | nt | nt
NC(=O)C1CCN(C2=C(Cl)C(=O)c3ccccc3C2=O)CC1 | -7 | 0 | 34* | 45 | 50* | 37*
O=c1c(Cl)c(Cl)cnn1-c1ccccc1 | nt | -3 | 88* | nt | 92* | 78*
CNC(=O)NC(=O)C(C)OC(=O)c1c2c(nc3ccccc13)/C(=C/c1cccs1)CC2 (stereo unspecified) | nt | 6.6* | 49* | nt | 41* | 48*
COc1ccc2nc(SCC(=O)c3ccco3)[nH]c2c1 | -6 | 0 | -1 | 22 | nt | nt
CC(NC(=O)CN(C)Cc1nc2ccccc2c(=O)[nH]1)c1ccccc1 (stereo unspecified) | -4 | -3 | 36* | -9 | 3 | 4
Cc1ccc(Cl)c(NC(=O)COC(=O)c2ccccc2C(=O)c2ccc(Cl)c([N+](=O)[O-])c2)c1Cl | nt | 1 | 69* | nt | 80* | 71*
Cc1ccn2c(Nc3ccc4c(c3)OCO4)c(-c3ccccn3)nc2c1 | nt | -2 | 30* | nt | 20 | 26
Cc1ccc2nc(/C(C#N)=C\c3ccc(N4CCOCC4)o3)[nH]c2c1 | 0 | 0 | 29* | -27 | 23 | 6
O=C(/C=C/c1ccc(Cl)c([N+](=O)[O-])c1)Nc1ccc(NC(=O)c2ccco2)cc1 | nt | -1 | 33* | nt | 18 | 2
O=C1Nc2ccccc2/C1=C/C(=O)c1cccs1 | -7 | -3 | 27* | 4 | 30* | 11
CN(c1ccccc1)c1ccc(/C=N/N2CCOCC2)cc1 | nt | -1 | -4 | nt | nt | nt
O=C(CSc1nc2c(c(=O)n1-c1ccc(Cl)cc1)SCC2)N1CCCC1 | nt | -1 | 8 | nt | nt | nt
O=C(O)/C(=C/c1ccco1)NC(=O)c1ccccc1 | nt | 0 | 1 | nt | nt | nt
CC(Cc1cccs1)NC(=O)Nc1ccc(F)cc1 (stereo unspecified) | -5 | -3 | 28* | 4 | 12 | 9
SMILES | S1P2 ag | GALR2 ag | GALR2 blocker | S1P2 antag | GALR2 ant conf | BLA inhib ctr
COc1ccc(NC(=O)c2ccc(NC(=O)COC(=O)CC(NC(=O)c3ccccc3Cl)c3ccccc3)cc2)cc1 (stereo unspecified) | nt | -1 | 2 | nt | nt | nt
N#Cc1cc2c(=O)n3ccccc3nc2n(Cc2cccnc2)c1=N | -3 | 2 | -11 | 2 | nt | nt
CC(C)(C)C(=O)/C(=C\c1ccc([N+](=O)[O-])cc1)n1cncn1 | -9 | 1 | 56* | 66* | 73* | 57*
COc1ccc(S(=O)(=O)NC2CCCC2)c(Cl)c1Cl | -3 | -4 | 5 | -10 | nt | nt
O=C(COc1cccc(NC(=O)c2cccc([N+](=O)[O-])c2)c1)c1ccc(Br)cc1 | -2 | -4 | 0 | 1 | nt | nt
O=C(CN(C(=O)c1cc2c(s1)CCC2)C1CCCC1)NCc1cccs1 | -6 | 0 | 5 | -2 | nt | nt
CN(C)c1ccc(NC2=C(Cl)C(=O)c3ccccc3C2=O)cc1 | nt | 0 | 41* | nt | 48* | 9
C#CC(=O)N(c1cccc(OC)c1)C(C(=O)NC1CCCC1)c1cccs1 (stereo unspecified) | -8 | -2 | 62* | 41 | 72* | 58*
C/C(=N\Nc1ccc([N+](=O)[O-])cc1)c1cccc(N)c1 | -8 | -2 | 30* | 14 | 31* | 16
Cc1cc(C(=O)CSc2nnnn2C)c(C)n1-c1ccc2c(c1)OCCO2 | -4 | 0 | -8 | 9 | nt | nt
CCOC(=O)C1=C(O)c2ccccc2C(=O)/C1=C\c1ccc(C)cc1 | nt | -1 | 30* | nt | 15 | 14
Cc1ccc(S(=O)(=O)N2CCOC2CNC(=O)C(=O)NCc2cccnc2)cc1 (stereo unspecified) | nt | -2 | 4 | nt | nt | nt
COc1ccc(COc2cc(-c3cccc(OC)c3)nc3ccc(NC(=O)c4ccc(N(C)C)cc4)cc23)cc1 | nt | -3 | 27* | nt | 16 | 10
CCCSc1nnc(NC(=O)c2sc3nc(-c4cccs4)ccc3c2N)s1 | -12 | -4 | 38* | 55* | 21 | 34*
COc1cc(N2CCCC2)c(OC)cc1/C=C(/C#N)c1ccc(F)cc1 | -6 | -4 | 6 | 32 | nt | nt
Cc1cc(C)[n+](-c2ccc(F)cc2)c2[nH]c(=O)[nH]c(=O)c12 | nt | -1 | 11 | nt | nt | nt
COc1ccc(C(=O)c2sc3nc(-c4ccccc4)ccc3c2N)cc1 | nt | -2 | 32* | nt | 42* | 49*
O=C1c2cccc3cccc(c23)C(=O)N1c1nccs1 | 0 | -1 | -15 | 12 | nt | nt
CCC1C/C(=C\c2cccnc2)C(=O)/C(=C/c2cccnc2)C1 (stereo unspecified) | nt | -3 | 36* | nt | 46* | 21
CC1=C(C)CS(=O)N(c2ccc(S(N)(=O)=O)cc2)C1 (stereo unspecified) | -1 | -1 | 30* | 0 | 28* | 11
N#Cc1c(N)oc(-c2ccc3c(c2)OCO3)c1-c1ccc2c(c1)OCO2 | 5 | 1 | -15 | -14 | nt | nt
CC1(C)CC(CC(=O)NC(=S)Nc2ccc([N+](=O)[O-])cc2)C(=O)O1 (stereo unspecified) | -8 | -2 | 10 | 13 | nt | nt
CCOC(=O)c1ccc(S(=O)(=O)NNC(=O)COc2ccc(C)cc2)cc1 | nt | -1 | -9 | nt | nt | nt
Cc1ccc(S(=O)(=O)/N=C2/C=C(Sc3ncn[nH]3)C(=O)c3ccccc32)c(C)c1 | nt | -1 | 27* | nt | 16 | 27
CCN(CC)CC(=O)N1c2ccccc2Sc2ccc(Cl)cc21 | -6 | -1 | 29* | 8 | 16 | 7
SMILES | S1P2 ag | GALR2 ag | GALR2 blocker | S1P2 antag | GALR2 ant conf | BLA inhib ctr
CCOCC(=O)Nc1nnc(COC)s1 | -4 | 0 | -2 | 1 | nt | nt
CC(=O)c1c(C)nc(-c2ccc(Cl)cc2)nc1N=CN(C)C | -4 | -3 | 31* | -5 | 20 | 12
NC(=O)C1CCN(C(=O)Nc2ccccc2)CC1 | -1 | -2 | 0 | -23 | nt | nt
Cc1ccc(S(=O)(=O)c2c(N)n(/N=C/c3ccco3)c3nc4ccccc4nc23)cc1 | -5 | -1 | -10 | -9 | nt | nt
O=C(/C=C/c1ccc(Cl)cc1)Nc1ccccc1N1CCOCC1 | nt | -1 | 0 | nt | nt | nt
Cc1cccn2c(=O)c(/C=C(\C#N)C(=O)NC3CCS(=O)(=O)C3)c(N3CCC(C)CC3)nc12 (stereo unspecified) | nt | 5 | -19 | nt | nt | nt
CN(C(=O)Nc1ccc(Cl)cc1Cl)[C@H]1c2cc(Br)ccc2OC[C@H]1CO | -2 | -2 | -1 | 14 | nt | nt
